The whole screen tested about 310,000 compounds, of which about 3,800 (1.2%) were called active.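 Rule for the calls: active = ratio B-score over 3 SD below the library mean, with starting fluorescence within 5 SD of its mean; inactive = the rest, inconclusive results apart.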 The full list was thinned out, with actives kept by preference.
Target: Potassium channel subfamily K member 9 (Homo sapiens) (UniProt Q9NPC2)
Assay: KCNK9 potassium channel inhibitors, primary screen, HEK293 cells, thallium flux (AID 488922);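 for B-score: negative B-score means less thallium flux so channel inhibition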
Conditions: HEK293 KCNK9, FluxOR thallium flux fluorescence, at 10 µM; hits give low values

Potassium channel subfamily K member 9 (Homo sapiens), sequence (Q9NPC2 whole entry, looked up): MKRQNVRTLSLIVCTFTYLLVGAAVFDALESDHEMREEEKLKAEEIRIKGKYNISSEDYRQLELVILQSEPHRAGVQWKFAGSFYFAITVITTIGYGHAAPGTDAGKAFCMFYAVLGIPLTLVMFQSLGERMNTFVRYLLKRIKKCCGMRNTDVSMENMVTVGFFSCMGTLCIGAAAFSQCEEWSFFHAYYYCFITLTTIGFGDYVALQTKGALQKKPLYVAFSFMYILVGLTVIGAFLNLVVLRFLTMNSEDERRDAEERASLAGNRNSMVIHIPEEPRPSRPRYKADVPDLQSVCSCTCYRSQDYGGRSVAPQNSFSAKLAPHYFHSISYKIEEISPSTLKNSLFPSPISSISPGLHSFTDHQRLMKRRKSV

B-score, inactive:
O=C1CC2(CC(c3ccc(Cl)cc3)=NO2)C(=O)N1c1ccccc1 (stereo not given)
COc1ccccc1C(=O)NN1C(=O)C2C3C=CC(O3)C2C1=O (stereo not given)
COc1ccccc1N1CC(C(=O)Nc2nnc(SCC(=O)NCC3CCCO3)s2)CC1=O (stereo not given)
CCOCCCNC(=O)Cc1cc(=O)[nH]c(=O)[nH]1
Cc1c(OC(C)C(=O)N[C@@H](Cc2ccccc2)C(=O)O)ccc2c3c(c(=O)oc12)CCCC3 (stereo not given in full)
Cc1cccc(C)c1NC(=S)N(Cc1cccnc1)Cc1ccccc1Cl
O=C(NCc1cc(F)cc(C(F)(F)F)c1)C1CCC(=O)N(C2CCCC2)C1 (stereo not given)
c1ccc(C2CNCc3c2ccc2ccccc32)cc1 (stereo not given)
Cc1ccc(OCCNC(=O)CN2C(=O)NC3(CCCC3)C2=O)cc1
Cc1ccc2nc(SCC(=O)N3CCN(c4ccccc4)CC3)nc(=O)n2c1
Cc1ccccc1NC(=O)Nc1ccccc1N1CCCCC1
O=C(OCCOCn1cc(Br)c(=O)[nH]c1=O)c1ccccc1
CCOC(=O)Cn1c(-c2cccnc2Cl)nc2ccccc21
CCOC(=O)[C@H]1[C@H]2COc3cc(OC)ccc3[C@@H]2N2C(=O)N(c3ccc(Br)cc3)C(=O)[C@@]12C
Cc1ccc(NC(=O)NC(=O)c2ccccc2)cc1F
O=C(Nn1c(-c2ccc(Cl)cc2)nc2ccccc2c1=O)c1cccnc1Cl
CN(C)S(=O)(=O)c1cccc(NC(=O)Cc2ccsc2)c1
O=S(=O)(Nc1ccccc1Br)c1cccs1
COc1cccc(CNC(=O)C(=O)NCCC2CCCCN2S(=O)(=O)c2ccc(C)cc2)c1 (stereo not given)
CN(C(=O)CCN1C(=O)/C(=C/c2ccccc2F)SC1=S)C1CCS(=O)(=O)C1 (stereo not given)
COc1ccc(NCCc2ccccn2)cc1
O=C(CNC(=O)c1ccc(F)cc1)c1ccccc1
Cc1ccc(C(=O)Cc2nnc(C)s2)cc1
COc1cccc(NC(=O)CN2CCN(c3nc(-c4cccc(OC)c4)cs3)CC2)c1
Cc1scc(C(=O)NNC(=S)NCc2ccccc2)c1C
CCOC(=O)c1ccc(NC(=O)Cc2cccs2)cc1
CCC(c1nnnn1Cc1ccco1)N(Cc1cc2cc(OC)ccc2[nH]c1=O)C1CCCCC1 (stereo not given)
CC(Sc1nc(-c2ccccc2)cc(C(F)(F)F)n1)C(=O)Nc1ccc2c(c1)OCO2 (stereo not given)
COc1ccccc1NC(=O)CSc1nc2sc3c(c2c(=O)n1-c1ccccc1)CCN(C)C3
CCC(=O)N1CCN(c2ccccc2NC(=O)COc2cccc(C)c2C)CC1
COc1ccc(OC)c(CNC(=O)CCc2nc(-c3cccs3)no2)c1
CN1CC(=O)N=C1N
Cc1ccc(C(=O)N/C(=C\c2ccc(F)cc2)C(=O)NCCN2CCOCC2)cc1
NC(=O)c1c(NC(=O)c2ccccc2)sc2c1CCCC2
CCOc1ccc(C(=O)CCN2CCOCC2)cc1
CC(C)C(c1nnnn1CCc1ccccc1)N1CCN(C(=O)c2ccco2)CC1 (stereo not given)
COc1cccc(CN2CCNC(=O)C2CC(=O)N(C)CCc2ccccn2)c1 (stereo not given)
O=C(c1cccc(S(=O)(=O)N2CCCC2)c1)N(Cc1ccco1)C1CCS(=O)(=O)C1 (stereo not given)
CCCc1nc(SCC(=O)Nc2ccc(S(=O)(=O)N(C)C)cc2)c2ccccc2n1
Cc1cnc(NC(=O)c2ccccn2)s1
Cc1nc(N2CCN(c3ccccn3)CC2)c2c(C)c(C(=O)Nc3ccc(F)cc3)sc2n1
CCOc1ccc2[nH]c(=O)c(CN(Cc3nnnn3Cc3ccccc3)CC3CCCO3)cc2c1 (stereo not given)
COc1cccc(CNS(=O)(=O)c2ccc3c(c2)CC(C)N3C(=O)C2CCC2)c1 (stereo not given)
COCCCNC(=S)N1CCN(c2nc(-c3cccc(OC)c3)cs2)CC1
Cc1ccccc1-c1nc(CS(=O)(=O)CC(=O)NC(C)c2ccccc2)c(C)o1 (stereo not given)
O=P(O)(CN1CCCCCC1)C1Cc2ccccc2C1
CC1Cc2ccccc2N1S(=O)(=O)c1c(N)n(C)c(=O)n(C)c1=O (stereo not given)
Cc1ccc(-c2csc(N3CCN(c4cc5c(cc4Cl)nc(-c4ccncc4)n5CCOCCO)CC3)n2)cc1
O=C(NCc1ccccn1)Nc1ccc(Cl)cc1
O=S(=O)(NC1CCCCC1N1CCCCC1)c1ccc(Cl)cc1 (stereo not given)
O=C(CN1CCCCCC1)Nc1ccc(S(=O)(=O)N2CCCCC2)cc1
CCCCn1c(N)c(N(CCOC)C(=O)c2cccc(S(=O)(=O)N(C)c3ccccc3)c2)c(=O)[nH]c1=O
O=c1c2c3c(sc2n(CCN2CCCC2)c(=O)n1Cc1ccccc1)CCCCC3
CCOc1ccc(/C=N/NC(=O)C(C)Sc2ccccn2)cc1OCC (stereo not given)
COc1ccc2[nH]c(C)c(CCN(Cc3cccs3)C(=S)Nc3ccccc3OC)c2c1
CC1(C)CC(=O)C=C(N2CCCC2)C1
CCN(C(=O)c1ccc(Br)cc1)c1ccccc1
COc1ccc(C(=O)N(Cc2ccc(N(C)C)cc2)C2CCS(=O)(=O)C2)cc1 (stereo not given)
CCCCC(C(=O)NC(C)(C)C)N(Cc1ccccc1)C(=O)c1snc(C(N)=O)c1N (stereo not given)
O=C(Cc1ccc(F)cc1)N1CCN=C1SCc1cccc([N+](=O)[O-])c1
CC(=O)Nc1ccc(OCCC[n+]2cccc(C(=O)[O-])c2)cc1
Cc1ccc(C)c(OCCC(=O)OCC(=O)c2ccc3c(c2)NC(=O)CO3)c1
O=C(CSc1ccc(-c2ccco2)nn1)Nc1cccc(F)c1
COC(=O)c1ccc(C(NC(=O)OCc2ccccc2)/C(F)=C/[C@@H](C)C(=O)O)cc1 (stereo not given in full)
CN1C(C(=O)NCc2ccco2)CC2Cn3c(nc4ccccc43)C21 (stereo not given)
O=C(NNS(=O)(=O)c1ccc(F)cc1)c1ccc([N+](=O)[O-])cc1Cl
CC(c1ccco1)N(C(=O)Nc1ccccc1)C1CCCCC1 (stereo not given)
COc1ccc(NC(=O)NN2CCN(C)CC2)c(OC)c1
O=C(NCCN1CCOCC1)c1ccc2c(c1)N(Cc1ccc(Cl)cc1)CCS2
CS(=O)(=O)N(CC(=O)Nc1ccc(F)cc1)C1CCCCC1
COc1ccccc1NC(=O)C1CCCN1S(=O)(=O)c1ccc(Cl)cc1 (stereo not given)
COc1cc(NC(=S)NCc2ccc(S(N)(=O)=O)cc2)cc(OC)c1
CCOC(=O)c1c(NC(=O)CNC2CCCc3ccccc32)sc(C(N)=O)c1C (stereo not given)
CCCCCCOC(=O)NCC(O)c1ccccc1 (stereo not given)
CCNC(=O)NC(=O)C(C)OC(=O)c1cc(S(=O)(=O)N2CCCCCC2)ccc1OC (stereo not given)
COc1ccccc1N1CCN(Cc2cc(OC)c3c(c2)OCO3)CC1
Cc1ccc(OCC(=O)Nc2ccc(NC(=O)c3cccs3)cc2)c(C)c1
COc1cc(C(=O)OCC(=O)N(CC(C)C)C2CCS(=O)(=O)C2)ccc1OCC(C)C (stereo not given)
O=C(/C=C/Sc1ncn[nH]1)c1ccc(Cl)cc1
O=C(CN1CCN(Cc2ccccc2)CC1)Nc1ccc(F)c(F)c1
Cc1ccnc(NC(=O)Cn2ccc([N+](=O)[O-])n2)c1
COc1ccc2cc(CCl)c(Cl)nc2c1
CCOCCCNc1nc(-c2ccccc2)nc2ccccc12
CC(C)CC(=O)Nc1ccc(Cc2ccncc2)cc1

B-score, active:
Cc1cccc2cc(CN(Cc3nnnn3Cc3ccccc3)C3CCCC3)c(=O)[nH]c12 -11.5
CN(C)S(=O)(=O)N1CCC(Oc2cccc(C(=O)NCCCC3CCCC3)c2)CC1 -14.3
O=C1c2ccccc2S(=O)(=O)N1CC(O)Cn1c2ccccc2c2ccccc21 (stereo not given) -10.9
Cc1cccc(NC(=O)CN2CCCN(S(=O)(=O)c3ccc(Br)s3)CC2)c1 -14.6
COc1ccc(Nc2ncnc3sc(-c4ccccc4)cc23)c(OC)c1 -9.69
O=C(CSc1ccccc1)Nc1cc(Cl)ccc1Oc1ccccc1 -8.08
COc1ccccc1-c1n[nH]c2c1[C@H](C)CC[C@H]2C(C)C -6.66
Clc1ccc(COn2c(-c3ccc(Cl)cc3Cl)nc3ncccc32)cc1 -10.6
COc1cccc(OC)c1C(=O)Nc1sc2c(c1C(N)=O)CCCC2 -11.2
O=C(NCc1ccco1)c1ccc(NS(=O)(=O)c2cccc([N+](=O)[O-])c2)cc1 -8.56
COc1ccc(C(=O)Nc2ccccc2C(=O)N/N=C/c2ccccc2OC)cc1 -13.5
Clc1cccc(-c2nc3nc4ccccc4nc3n2Cc2ccco2)c1 -10.9
Cc1cccc(N2CCN(C(c3ccc(N(C)C)cc3)c3nnnn3C(C)(C)C)CC2)c1C (stereo not given) -7.3
CCOC(=O)c1cc2sccc2n1Cc1ccc(C#N)cc1 -12.8
CC(Sc1nc2cc(Cl)ccc2s1)C(=O)Nc1ccc2c(c1)OCO2 (stereo not given) -7.35
COc1ccc(C2CC(c3cccs3)=NN2c2ccccc2)cc1 (stereo not given) -11.3
CCN(C(=O)COc1ccc(C(=O)c2ccccc2)cc1)c1ccccc1 -8.43
CC1(c2cccc([N+](=O)[O-])c2)CC(C)(C)N(C(=O)c2ccccc2)c2ccccc21 (stereo not given) -7.5
Cc1ccc(CN(Cc2cccnc2)C(=S)Nc2cc(Cl)ccc2C)cc1 -7.5
CCCCCCCCn1c2c(c(=N)c3c1CCC3)CCCC2 -14.2
COc1cccc(-c2cc3nc4c(c(N5CCC6(CC5)OCCO6)n3n2)CCCC4)c1 -9.24
